# Screens as filed in PubChem BioAssay.
# In the library only some 9.9% were active in any assay of this set; here they are far more common.
# KDM4E inh = inhibitors of human JMJD2E histone demethylase. B2RXH2. JMJD2E catalytic domain, FDH-coupled NADH fluorescence (FDH is formaldehyde dehydrogenase). Potency, µM (doses to about 57.1 µM), usual class: inhibitors. actives 1.6% (n = 230,000). AID 2147; further: nearly all actives have a fitted effect of over 50% in size
# Tau fibril ThT = tau fibrillization inhibition (ThT binding). Potency, µM (top dose mostly 57.4 µM), actives largely listed as inhibitors. P10636. AID 1460. recombinant tau K18 P301L, heparin-induced fibrillization, ThT fluorescence. actives 2.1% (n = 270,000); active means well fitted curve in the direction sought with a large enough effect; inconclusive means small, poorly fitted or top-dose-only effect, or another doubt; inactive means no such curve, though single readings can be large; an effect the other way counts as inactive or inconclusive; further: nearly all actives have a fitted effect of over 55% in size
# Target sequence (P10636 561-689 P618L limits assumed): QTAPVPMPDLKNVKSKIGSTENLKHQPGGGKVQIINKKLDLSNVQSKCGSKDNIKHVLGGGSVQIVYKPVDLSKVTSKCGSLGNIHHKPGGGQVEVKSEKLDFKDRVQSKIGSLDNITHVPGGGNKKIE
#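 Tau K18 P301L fragment (15 uM unlabeled plus 0.24 uM Alexa 594-labeled) in 100 mM sodium acetate pH 7 with compound, fibrillization induced by 20 uM heparin for 6 hr at 37 C. Thioflavin T (30 uM) added, fluorescence read after 1 hr (ex 450, em 510 nm).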
# ALDH1A1 inh = inhibitors of human aldehyde dehydrogenase 1A1; actives 7.3% (n = 220,000); Potency, µM (highest dose often 75.3 µM), actives largely listed as inhibitors; Purified ALDH1A1, NADH fluorescence, propionaldehyde substrate; P00352
# Target sequence (P00352 whole entry, looked up): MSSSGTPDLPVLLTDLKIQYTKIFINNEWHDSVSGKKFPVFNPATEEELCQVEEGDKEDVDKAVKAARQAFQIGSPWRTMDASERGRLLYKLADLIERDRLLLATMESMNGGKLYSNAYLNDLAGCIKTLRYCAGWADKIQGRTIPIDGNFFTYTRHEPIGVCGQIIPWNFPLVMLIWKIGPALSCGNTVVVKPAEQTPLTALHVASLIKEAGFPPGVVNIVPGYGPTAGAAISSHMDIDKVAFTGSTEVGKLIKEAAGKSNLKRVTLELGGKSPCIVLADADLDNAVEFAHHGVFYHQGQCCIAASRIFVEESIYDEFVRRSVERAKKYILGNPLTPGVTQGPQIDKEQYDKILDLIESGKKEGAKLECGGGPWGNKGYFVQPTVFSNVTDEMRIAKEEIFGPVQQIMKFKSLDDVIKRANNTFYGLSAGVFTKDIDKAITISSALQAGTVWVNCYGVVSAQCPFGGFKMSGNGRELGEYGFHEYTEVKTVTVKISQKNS
# Tau fluor cs = counter-screen for tau fibril formation inhibitors; actives 0.93% (n = 280,000); Potency, µM (doses to about 57.7 µM); tau K18 P301L Alexa594 fluorescence, heparin fibrillization; active means well fitted curve in the direction sought with a large enough effect; inconclusive means small, poorly fitted or top-dose-only effect, or another doubt; inactive means no such curve, though single readings can be large; an effect the other way counts as inactive or inconclusive; further: nearly all actives have a fitted effect of over 55% in size
#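 Human tau K18 P301L (15 uM unlabeled, 0.24 uM Alexa 594-labeled) in 100 mM sodium acetate pH 7 with 20 uM heparin, 6 hr at 37 C. ThT 30 uM added, 1 hr ambient; Alexa 594 FP and total fluorescence read at 555/632 nm.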
# HPGD inh = inhibitors of human 15-hydroxyprostaglandin dehydrogenase (HPGD); actives 4.3% (n = 150,000); P15428; Potency, µM, hits mostly inhibitors; purified HPGD, NADH fluorescence kinetic, PGE2 substrate
#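 NADH formation kinetics: reaction with 30 uM PGE2 and 1 mM NAD+ (final), 20 nM enzyme, Tris-HCl pH 8 with Tween 20, after 15 min compound preincubation at room temperature. Fluorescence change, last versus first of five reads.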
# Tau FP inhib = tau fibrillization inhibition (FP); K18 P301L tau heparin fibrillization, Alexa594 FP, 6 h; P10636; Potency, µM (series often up to 57.7 µM), most hits filed as inhibitors; AID 1468; actives 0.39% (n = 280,000); active means well fitted curve in the direction sought with a large enough effect; inconclusive means small, poorly fitted or top-dose-only effect, or another doubt; inactive means no such curve, though single readings can be large; an effect the other way counts as inactive or inconclusive; further: nearly all actives have a fitted effect of over 55% in size
#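 K18 P301L tau (15 uM unlabeled/0.24 uM Alexa 594-labeled, final) + compound + heparin 20 uM final; 100 mM NaOAc pH 7; 6 hr 37 C; ThT 30 uM final added, 1 hr RT; FP ex 555/em 632 nm.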
# Hits are given with their value; n = inactive; u = inconclusive; x = not tested or not shown; ! = a repeat was not active; [ ] = remark or other dose. Unless noted, the call rests on the fitted dose curve; in most records, active means well fitted inhibition curve with a large enough effect (not every such curve was filed as active); inconclusive means small, poorly fitted or top-dose-only effect, or another doubt; inactive means no such curve, though single readings can be large or run the other way.
SMILES,KDM4E inh,Tau fibril ThT,ALDH1A1 inh,Tau fluor cs,HPGD inh,Tau FP inhib
Cn1ccc2cc3c(cc21)CCN3C(=O)Nc1cccnc1,35µM!,u,n,u,n,n
Cc1ccc(NC(=O)CCN2CCN(C/C=C/c3ccccc3)CC2)cc1,n,n,n,n,n,n
O=C(/C(=C/O)N=Nc1ccccc1Cl)c1ccccc1,n,28µM,7.9µM,n,x,n
COc1ccccc1N(CC(=O)N/N=C/c1c(O)ccc2ccccc12)S(C)(=O)=O,u,n,n,u,n,u
O=C(CN1CCCc2ccccc21)NC(=O)NCc1ccccc1,n,n,x,n,x,n
COc1cccc(N2CC(NC(=O)c3cccc(OC)c3OC)CC2=O)c1 (stereo not given),x,n,x,n,x,n
COc1ccc(Nc2nnc(SCC3CCCO3)s2)cc1 (stereo not given),n,n,n,n,x,n
CC1CCCCC1NC(=O)c1ccc(CSc2nc3ccncc3[nH]2)cc1 (stereo not given),n,n,u,n,u,n
NC(=O)N[C@H](CC(=O)O)C(=O)O,x,x,n[13.5 µM],x,n,x
Cc1ccc2cc(/C=C(\C#N)C(N)=O)c(N3CCCCC3)nc2c1,n,u,11µM,n,n,n
COc1ccnc(CS(=O)c2nc3ccc(OC(F)F)cc3[nH]2)c1OC (stereo not given),u,25µM,u,n,u,u
CCOc1ccc(NC(=O)c2c(NC(=O)c3ccccc3Br)sc3c2CCC(C)C3)cc1 (stereo not given),x,14.1µM,x,n,x,u
CC1(OC(=O)CCc2ccccc2)C(=O)C=C2C=C(c3ccc(C#N)cc3)N(C3CCCCC3)C=C2C1=O (stereo not given),28µM!,u,n[13.5 µM],n[11.6 µM],n,n[11.6 µM]
CCOC(=O)c1c(NC(=O)CSc2cccc[n+]2[O-])sc(C(=O)Nc2ccccc2)c1C,n,n,28.2µM,n,x,n
CC(=O)OC1C(N2CCCCC2)c2c(ccc(/C=C/C(=O)N3CCCCC3)c2O)OC1(C)C (stereo not given),7.1µM,n,n,n,x,n
Cc1ccc(CSc2nc3c(cc2C#N)CCC3)cc1,n,n,n,n,n,n
Cc1cc(SCC(=O)c2ccc(O)c(O)c2)n2nc(C)c(-c3ccccc3)c2n1,u,u,x,11µM[quencher],x,n
Cc1ccc(C(=O)C[n+]2cc(Br)cc(Br)c2)cc1[N+](=O)[O-],n,u,16µM,n,n,n
C=C(C)CN(CC)C(=O)CSc1nc2ncc(Cl)cc2[nH]1,n,n,25µM,n,14µM,n
O=C(CCN1C(=O)c2ccccc2C1=O)C1=NN[C@@H]2C(=O)N(c3ccc4c(c3)OCO4)C(=O)[C@H]12,n,n,x,n,x,n
O=C(Nc1ccc2oc(-c3cccc4c(Br)cccc34)nc2c1)c1ccc(F)cc1,x,n,x,n,x,u
COc1ccc(CC2SC(=Nc3ccc(F)cc3)NC2=O)cc1 (stereo not given),n,n,n,n,x,n
CC(=O)Nc1ccc(N=NN2CCOCC2)cc1,n,10µM,n,n,x,n
O=C(O)c1ccccc1-n1ncc2c1/C(=C/c1ccc(Cl)cc1)CC2,u,u,22µM,n,x,n
COc1ccc(Cl)cc1C(=O)Nc1ccc(NC(C)=O)cc1,n,n,u,n,x,n
SMILES,KDM4E inh,Tau fibril ThT,ALDH1A1 inh,Tau fluor cs,HPGD inh,Tau FP inhib
CNc1nc(Sc2ccccc2)cc(C(F)(F)F)n1,n,u,35µM,n,35µM,n
Cc1ccc(S(=O)(=O)N(c2nc(NC(C)C)nc(NC(C)C)n2)n2cnnc2)cc1,n,n,u,n,n,n
Cc1c(Cl)cccc1NC(=O)c1cc2nc(-c3ccc4c(c3)OCO4)cc(C(F)(F)F)n2n1,x,n,x,n,x,n
CCC(=O)N(c1ccc(C(=O)O)cc1)c1nc(-c2ccc(OC)cc2)c(C)s1,n,n,n,n,x,n
COc1ccc(-c2ccc(SCC(=O)N3CCOCC3)nn2)cc1OC,n,n,n,n,n,n
CCc1ccc(NC(=S)N(CCN2CCOCC2)Cc2ccccc2F)cc1,n,n,n,n,x,n
Clc1ccccc1/C=N/NC1=Nc2cccc3cccc1c23,n,2µM,n,n,n,n
Cc1ccccc1C1NC(=S)NC2=C1C(=O)CCC2 (stereo not given),n,n,22µM,n,x,n
NCCSC[C@H](N)C(=O)O,x,x,n[13.5 µM],x,n,x
Cc1nn(C)c(C)c1S(=O)(=O)N(CC(=O)N1CCc2ccccc2C1)c1ccc(C(C)C)cc1,n,u,11.2µM,n,n,n
CC1CCCCN1S(=O)(=O)c1ccc(N(C(=O)c2cnccn2)C(C(=O)NC2CCCCC2)c2cccs2)cc1 (stereo not given),n,n,8.91µM,n,n,n
Cc1[nH]c2ccccc2c1CCN(Cc1cccs1)C(=S)Nc1ccccc1,n,n,u,11µM[quencher],x,n
Cc1ccc(-c2cc(-c3ccccc3)no2)c(O)c1,n,n,n,n,n,n
Cn1c(=O)n(C)c2cc(NS(=O)(=O)c3ccc(Br)cc3)c(NCc3ccccc3)cc21,x,u,x,u,x,n
Cc1c(NC(=O)c2cccc(-c3cc4ccccc4oc3=O)c2)cccc1-c1nc2ncccc2o1,u,u,u,n,u,n
COc1ccc(C(=O)Nc2ccc3oc(-c4ccc(OC)cc4)nc3c2)cc1,x,u,x,n,x,n
CCc1ccccc1NC(=O)c1ccc(F)c(S(=O)(=O)N2CCN(c3ccccc3OC)CC2)c1,x,n,x,n,x,n
O=C(Nc1ccccc1)Nc1nnc(CSCc2ccccc2Cl)s1,n,n,n,u,n,10µM
CN(C)c1ccc([C@@H]2[C@@H]([N+](=O)[O-])[C@H]3C=Cc4ccccc4N3[C@H]2C(=O)c2ccc(Cl)cc2)cc1,n,u,u,u,n,n
O=C(NC1CC(=O)N(c2ccc(F)cc2)C1)c1ccc(S(=O)(=O)N2CCCCC2)cc1 (stereo not given),x,n,x,n,x,n
COc1cc(OC)c(N(C)C(=O)Cn2ncc3c(=O)oc4ccccc4c32)cc1Cl,x,n,x,n,x,n
COc1ccc(-c2[nH]ncc2CN2CCN(C3CCCCC3)C(=O)C2)cc1F,n,n,1.41µM,n,x,n
Cc1ccccc1C(=O)/C=C1/c2ccccc2CC(C)(C)N1C,n,n,u,n,n,n
CCOc1ccc(NC(=O)CSc2ccc(-c3sc(-c4ccccc4)nc3C)nn2)cc1,x,u,x,u,x,n
CCOc1cc(CNc2ccc(O)cc2)cc(Br)c1OCc1ccccc1F,u,25µM,28µM,13µM[quencher],n,u
O=C(NN1C(=O)/C(=C/C=C/c2ccco2)SC1=S)c1ccccc1O,12.6µM,7.08µM,x,u,x,u
CC1=C(C(=O)c2ccccc2)C(c2ccc(OC(F)F)cc2)NC(=S)N1 (stereo not given),n,n,1.1µM,n,x,n
O=c1n(-c2ccccc2)c(=O)n2n1CC[C@H]1/C(=N\OCc3ccccc3)[C@H]3O[C@@H]3[C@@H](O)[C@@H]12,x,n[11.5 µM],n[13.5 µM],n[11.6 µM],x,n[11.6 µM]
O=C(Nc1ccc2nc(SCC(=O)N3CCCC3)sc2c1)c1ccccc1,x,n,x,n,x,n
